Values joined by “and” are separate entries in the source; they are usually repeats but may differ in a detail not shown here. Identical values can stand only once. The full ranking holds about 5,300 compounds; the median of “PER2::LUC luminescence relative to vehicle control” is about 0.96, and the highest 2% start at about 1.3. The entries come from a sample that favours the highest values as a whole.
System: mPer2Luc MEF
Test: PER2::LUC luminescence relative to vehicle control (fold of vehicle); higher = higher PER2::LUC reporter signal
Conditions: 10 µM
Procedure, shortened: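 The reported values are PER2::LUC luminescence as fold of vehicle control in mouse embryonic fibroblasts carrying the mPer2Luc reporter. Cells were seeded at ~3000 per well in 384-well plates in DMEM with 10% FBS at 37 °C and 5% CO2, and compounds were added at 10 μM 48 h later. ONE-Glo luminescence was read 24 h and 30 h after treatment.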

Structure (SMILES) | PER2::LUC luminescence (time after treatment 24 h) | PER2::LUC luminescence (time after treatment 30 h)
c1ccc2[nH]ncc2c1 | 0.963 | 0.985
Cc1nnc(-c2sc(NC(=O)[C@H](C(C)C)n3c(=O)[nH]c4ccccc4c3=O)nc2C)o1 | 1.04 | 0.956
Cn1cc(-c2ccc3nnc(Sc4ccc5nn(C)cc5c4)n3n2)cn1 | 0.782 | 0.785
COc1ccccc1-c1nc(-c2ccccn2)no1 | 0.948 | 0.943
O=c1c2ccccc2nc2n1CCc1c-2[nH]c2ccccc12 | 1.36 | 1.51
N=C(N)c1ccc(N)cc1 | 0.971 | 1.01
NC1CCN(O)C1=O (single isomer, unassigned; (+)) | 0.99 | 0.883
COc1ccc2oc(-c3ccccc3OC)cc(=O)c2c1 | 1.38 | 1.61
COc1cc(/C=C/C(=O)O)cc(OC)c1OC | 0.994 | 0.955
CN(NC(=O)CC(=O)NN(C)C(=S)c1ccccc1)C(=S)c1ccccc1 | 1.68 | 1.1
CC1NC(=O)NC1=O (centres undefined) | 0.946 | 0.877
COc1ccc2c(C)cc(=O)oc2c1 | 0.984 | 1.02
C=CCn1c(=O)c2c(nc(-c3ccccc3)n2C)n(C)c1=O | 0.98 | 0.951
FC(F)(F)c1ccccc1-n1ccnc1 | 0.975 | 0.907
COc1ncnc(NS(=O)(=O)c2ccc(N)cc2)c1OC | 0.986 | 0.84
O=C1NC(=O)/C(=C/c2cccc(C(F)(F)F)c2)S1 | 1.02 | 1.06
C=C[C@@](C)(O)CC[C@H]1C(=C)CC[C@H]2C(C)(C)CCC[C@]12C | 0.946 | 0.911
FC(F)(F)COB(OCC(F)(F)F)OCC(F)(F)F | 0.958 | 1
O=C(c1ccc2c(c1)OCO2)N1CCCCC1 | 1 | 0.843
COc1ccc(C(=O)/C=C/c2ccccc2)cc1 | 1.25 | 1.28
O=c1cc(-c2ccccc2O)oc2cc(O)ccc12 | 1.27 | 1.38
CCN(CC)CCOC(=O)c1ccc(N)cc1 | 1.07 and 0.897 | 1.58 and 0.928
O=C1CCC(c2ccccc2)(C2CCN(Cc3ccccc3)CC2)C(=O)N1 (centres undefined) | 0.825 | 0.82
CSc1ccccc1NC(C)=O | 0.972 | 0.93
O=c1[nH]c(C2CCCN2)nc2c1oc1ccc(Cl)cc12 (centres undefined) | 1.22 | 1.29

Structure (SMILES) | PER2::LUC luminescence (time after treatment 24 h) | PER2::LUC luminescence (time after treatment 30 h)
COc1ccccc1O | 0.97 | 0.878
O=c1cc(-c2ccccc2)oc2ccc(O)cc12 | 1.47 | 1.89
Cc1occc1C(=O)n1ccnc1 | 0.986 | 0.971
O=S(=O)(O)c1cc(N=C=S)ccc1/C=C/c1ccc(N=C=S)cc1S(=O)(=O)O | 0.832 | 0.684
CCCCCCCC(=O)CCc1ccc(O)c(OC)c1 | 1.04 | 0.901
COc1ccc(C(=O)c2ccccc2C(=O)O)c(O)c1 | 1.19 | 0.841
CCCCOc1ccc(C(=O)Nc2ccc(F)cc2F)cc1 | 1.29 | 1.34
O=c1cc(-c2ccc(O)c(O)c2)oc2cc(O)cc(O)c12 | 1.01 | 1.1
O=C1N=c2ccccc2=C1c1c(O)[nH]c2ccccc12 | 0.942 | 0.677
O=C(NCCO)c1ccc2c(c1)nc(Nc1cccc(Cl)c1)c1ccncc12 | 1.03 | 0.995
CC1(C)S[C@@H]2[C@H](NC(=O)Cc3ccccc3)C(=O)N2[C@H]1C(=O)O | 1.06 and 1.17 | 1.72 and 0.949
Nc1ncnc2c1ncn2[C@@H]1O[C@H](COP(=O)(O)O)[C@@H](O)[C@H]1O | 1.22 and 1.13 | 1.14 and 1.05
CC(C)(C)c1ccc(S(=O)(=O)Nc2ccc(-n3ccnc3)cc2)cc1 | 1.15 | 1.26
NC(N)=NCCC[C@H](NC(=O)[C@@H](N)Cc1ccc(O)cc1)C(=O)O | 1.04 | 0.909
O=c1c(N=Nc2ccc(CS(=O)(=O)O)cc2)c(-c2ccc(C[N+](=O)[O-])cc2)[nH]n1-c1ccccc1 | 1.09 | 1.08
COc1cc2ncnc(Nc3cccc(Cl)c3)c2cc1OC | 0.991 and 0.715 | 0.978 and 0.705
COc1ccc2cc1Oc1ccc(cc1)C[C@@H]1c3cc(c(OC)cc3CCN1C)Oc1c(OC)c(OC)cc3c1[C@H](C2)N(C)CC3 | 0.674 | 0.713
COc1ccc(/C=C/C(=O)Nc2ccccc2C(=O)O)cc1OC | 0.844 and 0.327 | –
COc1ccc(S(=O)(=O)Nc2ccccc2CN(C)C/C=C/c2ccc(Cl)cc2)cc1 | 1.02 and 0.909 | 0.939 and 0.913
CC(C)(Cc1nc(-c2ccc(O)cn2)no1)C(=O)NC1=C(C(=O)O)CCCC1 | 1.02 | 1.08
CC(C)c1onc(-c2c(Cl)cccc2Cl)c1COc1ccc(/C=C/c2cccc(C(=O)O)c2)c(Cl)c1 | 1.86 | 2.03
COc1ccc(C(OCCN2CCC[C@H](C(=O)O)C2)(c2ccc(OC)cc2)c2ccc(OC)cc2)cc1 | 0.855 | 1.04
CCCC[C@@H](C)/C=C(C)/C=C(\C)C(=O)NC1=C[C@@](O)(/C=C/C=C/C=C/C(=O)NC2=C(O)CCC2=O)[C@@H]2O[C@@H]2C1=O | 0.951 | 0.934
CC(C)CCNC(=O)c1ccc2c(c1)nc(Nc1n[nH]c3ccc(-c4ccccc4OC(F)(F)F)cc13)n2C1CCC(O)CC1 (centres undefined) | 0.526 | 0.553
O=C(Nc1ccc(C(=O)O)c(O)c1)c1ccccc1 | 1.03 | 1.13
